Screens as filed in PubChem.
KCNQ2 enhance – potentiators of rat KCNQ2 potassium channel | CHO-K1 KCNQ2, FluxOR thallium flux fluorescence; hits give high values | B-score at 10 µM | hit rate 0.54% among 310,000;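 active = fluorescence ratio B-score at least 3 SD of library B-scores, with initial fluorescence B-score within 3 of them, cut at about 5.3 in these data; same plate scores as AID 2156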;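 note: B-score of peak minus minimum over baseline fluorescence ratio after K+ and Tl+ stimulus; positive B-score means potentiation of KCNQ2 with more thallium influx and brighter signal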
KCNQ2 block – rat KCNQ2 potassium channel inhibitors, primary screen, cell-based, CHO-K1, FluxOR thallium flux, B-score; Potassium voltage-gated channel subfamily KQT member 2 (Rattus norvegicus), O88943; 20 min; hits give low values; B-score at 10 µM; hit rate 1.1% among 310,000;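 active = fluorescence ratio B-score at most minus 3 library SDs, with starting brightness B-score within 2 library SDs, cut at about -5.5 in these data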
The depositor's hits bear a star; i = inactive; · = not tested or not shown. Shown are actives, neighbours in structure and some others; about 1.6% of the full set was active somewhere.

SMILES | KCNQ2 enhance | KCNQ2 block
COc1cc(CCN2C(=O)c3cccc4cccc(c34)C2=O)c(S(=O)(=O)N2CCC(C)CC2)cc1OC | -6.67 | -6.67*
CC(=O)c1cccc(NC(=O)CSc2nc(=O)n(CCCN3CCOCC3)c3c2CCC3)c1 | · | i
C=CCOc1ccc(CNn2cn[nH]c2=S)cc1 | 0.06 | i
Nc1nonc1-n1nnc(C(=O)N/N=C/c2ccccc2Cl)c1-c1ccc2c(c1)OCO2 | 1.78 | i
COc1ccc(/C=C(/C(=O)Nc2ccccc2C(=O)NC(C)C)c2ccccc2)cc1 | -7.9 | -7.9*
CC1(NC(=O)NCCCCCCNC(=O)NC2(C)CCS(=O)(=O)C2)CCS(=O)(=O)C1 (configuration not stated) | · | i
Cc1c(Cl)cccc1NC(=O)CSC(N)=O | 4.6 | i
Cc1ccc(NC(=O)/C=C/c2ccco2)cc1S(=O)(=O)N1CCCCCC1 | · | i
COc1ccc(S(=O)(=O)N2CCCC2)cc1OC | 0.02 | i
Cc1ccc2c(CC(=O)NNC(=O)c3ccncc3)coc2c1 | · | i
Cc1nnc(SCC(=O)Nc2nnc(SCc3cccc(Br)c3)s2)s1 | 1.51 | i
COc1ccccc1NC(=O)C(C)NC(c1ccccc1)c1ccccc1 (configuration not stated) | 1.37 | i
Cc1ccc(C(=O)N/C(=C\c2cn(C)c3ccccc23)C(=O)N2CCOCC2)cc1 | -6.28 | -6.28*
Cc1ccccc1-n1nc2c(c1NC(=O)c1ccc(Br)o1)CSC2 | -5.88 | -5.88*
Cc1noc(C)c1C(=O)OCC(=O)c1c[nH]c2ccccc12 | · | i
S=c1nc[nH]c2c1sc1nc(-c3ccccc3)c3c(c12)CCCC3 | 15.7* | i
CCc1nc2ccccc2c(C(=O)OCC(=O)NC(=O)c2cccn2C)c1C | -5.62 | -5.62*
Cc1nc2c(c(=O)n1CCC1=CCCCC1)c1nc3ccccc3nc1n2/N=C/c1ccccc1 | -5.74 | -5.74*
COc1cccc(CN2CCN(Cc3nc(-c4cccs4)oc3C)CC2CCO)c1 (configuration not stated) | 0.71 | i
CS(=O)(=O)N1CCN(c2ccc(NC(=S)NC(=O)c3cccs3)cc2)CC1 | · | i
CC(=C/c1ccc(C(C)C)cc1)/C=N/NC(=O)Cn1nc(C)cc1C | 2.4 | i
CCn1c(=O)c(C(=O)NCCc2ccc(OC)c(OC)c2)c(O)c2ccccc21 | · | i
CC(=O)N1CCOCCOCCN(C(C)=O)CCOCCOCC1 | · | i
Cc1cccc(N2CCN(C(=O)c3cc4c(=O)n(C)c5ccccc5c4n3C)CC2C)c1 (configuration not stated) | -6.06 | -6.06*
CC(=O)Nc1ccc(S(=O)(=O)N(Cc2ccco2)CC2CCCO2)cc1 (configuration not stated) | 0.02 | i
SMILES | KCNQ2 enhance | KCNQ2 block
CCOc1ccc(C(C)NC(=S)NC2CCCCC2)cc1OCC (configuration not stated) | 2.34 | i
COC(=O)c1ccccc1N1C(=O)[C@@H]2C(c3ccc(Br)cc3)=NO[C@@H]2C1=O | 0.29 | i
C=C(C)COc1ccc(-c2ncncc2Oc2ccc(OC)cc2)c(O)c1 | -5.81 | -5.81*
O=C(Cc1ccccc1F)Nc1ccc2c(c1)CCC2 | 5.16 | i
Cc1nc(SCC(=O)NC(C)(C)C)c2c(-c3cccs3)csc2n1 | -6.23 | -6.23*
Nc1cc(N)nc(SCC(=O)Nc2ccccc2N2CCOCC2)n1 | 1.15 | i
O=C(COc1ccc2ccccc2c1Br)Nc1cccnc1 | 0.01 | i
COc1ccc(/C=N/Nc2nc(N3CCCC3)nc(N3CCCC3)n2)cc1O | -6.32 | -6.32*
CCC(C)c1ccc(NC(=S)NC2CCN(Cc3ccccc3)CC2)cc1 (configuration not stated) | · | i
CCc1cc2cc(C(=O)N3CCN(Cc4ccccc4)CC3)sc2s1 | -5.76 | -5.76*
Cc1ccc(C(c2cc(Br)ccc2O)N2CCSCC2)cc1 (configuration not stated) | -5.83 | -5.83*
Cc1cccc(NC(=S)NCc2ccccc2Cl)c1C | 0.25 | i
COc1ccc(C(CNC(=O)C2CC2)N(C)C)cc1 (configuration not stated) | 0.01 | i
C=CCn1cn[nH]c1=S | -8.35 | -8.35*
CCOc1ccccc1C(=O)N[C@H](C(=O)OCc1cc(=O)oc2cc(C)ccc12)C(C)C | · | i
Cc1ccc(S(=O)(=O)NCC(=O)N(c2ccccc2)C(C(=O)NCc2ccccc2)c2ccco2)cc1 (configuration not stated) | -6.89 | -6.89*
COCCCNS(=O)(=O)c1ccc2[nH]c(=O)[nH]c2c1 | · | i
CCC(C)(C)NC(=O)c1ccccc1Oc1ccccc1 | · | i
Cc1[nH]n2c(=O)cc(-c3ccc([N+](=O)[O-])cc3)nc2c1-c1ccccc1 | · | i
Cc1ccc(-c2nc(-c3ccncc3)no2)cc1 | 0.06 | i
CC12CCC(c3c(C(=O)Nc4nccs4)nn(-c4ccccc4)c31)C2(C)C (configuration not stated) | -8.29 | -8.29*
CC1=C(C(=O)Nc2ccc(F)c(F)c2)C(c2cccs2)NC(=S)N1 (configuration not stated) | 0.82 | i
